# Assay results published in the supplement of paper PMC6555819.
# Columns and labels:
# Assay in all cases: PBM binding z-score (relative to random genomic background probes); higher = stronger binding; sequences stand for … in GC…GCGATTGACAGCGTAGAATGAAGG
# [1] = tested on: FXR:RXRa (NR concentration 270 nM, RXRa partner concentration 90 nM)
# How it was run: (§1)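 Ligand-free nuclear receptor dimers were bound for 1 h to custom Agilent 4×180K protein-binding microarrays. Detection used antibodies against each partner (one per run). Binding z-scores rest on regression-normalized fluorescence, with random background probes as the reference.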
# [2] = tested on: LXRa:RXRa (NR concentration 270 nM, RXRa partner concentration 90 nM)
# How it was run: as §1
# [3] = tested on: LXRa homodimer (NR concentration 270 nM)
# How it was run: as §1
# [4] = tested on: LXRb:RXRa (NR concentration 270 nM, RXRa partner concentration 90 nM)
# How it was run: as §1
# [5] = tested on: LXRb homodimer (NR concentration 270 nM)
# How it was run: as §1
# [6] = tested on: PPARa:RXRa (NR concentration 270 nM, RXRa partner concentration 90 nM)
# How it was run: as §1
# [7] = tested on: PPARg:RXRa (NR concentration 180 nM, RXRa partner concentration 90 nM)
# How it was run: as §1
# [8] = tested on: PPARg:RXRa 270nM:90nM, anti-RXR (NR concentration 270 nM, RXRa partner concentration 90 nM)
# How it was run: as §1
# [9] = tested on: PPARg:RXRa 30nM:10nM, anti-RXR (NR concentration 30 nM, RXRa partner concentration 10 nM)
# How it was run: as §1
# [10] = tested on: PPARg:RXRa 90nM:30nM, anti-RXR (NR concentration 90 nM, RXRa partner concentration 30 nM)
# How it was run: as §1
# [11] = tested on: PPARg:RXRa DBDmut IVT, anti-RXR (DBD mutation: RXRa K156A/R161A, NR concentration 270 nM, RXRa partner concentration 90 nM)
# How it was run: as §1
# [12] = tested on: PPARg:RXRa IVT, anti-PPARg (NR concentration 270 nM, RXRa partner concentration 90 nM)
# How it was run: as §1
# [13] = tested on: PPARg DBDmut:RXRa IVT, anti-PPARg (DBD mutation: PPARg1 K132A/R137A, NR concentration 270 nM, RXRa partner concentration 90 nM)
# How it was run: as §1
# [14] = tested on: PPARg DBDmut IVT, anti-PPARg (DBD mutation: PPARg1 K132A/R137A, NR concentration 270 nM)
# How it was run: as §1
# [15] = tested on: PPARg homodimer (NR concentration 180 nM)
# How it was run: as §1
# [16] = tested on: PXR:RXRa (NR concentration 270 nM, RXRa partner concentration 90 nM)
# How it was run: as §1
# [17] = tested on: PXR homodimer (NR concentration 270 nM)
# How it was run: as §1
# [18] = tested on: RARa:RXR (NR concentration 270 nM, RXRa partner concentration 90 nM)
# How it was run: as §1
# [19] = tested on: RARa homodimer (NR concentration 270 nM)
# How it was run: as §1
# [20] = tested on: RARb:RXRa (NR concentration 270 nM, RXRa partner concentration 90 nM)
# How it was run: as §1
Sequence,PBM binding z-score [1],PBM binding z-score [2],PBM binding z-score [3],PBM binding z-score [4],PBM binding z-score [5],PBM binding z-score [6],PBM binding z-score [7],PBM binding z-score [8],PBM binding z-score [9],PBM binding z-score [10],PBM binding z-score [11],PBM binding z-score [12],PBM binding z-score [13],PBM binding z-score [14],PBM binding z-score [15],PBM binding z-score [16],PBM binding z-score [17],PBM binding z-score [18],PBM binding z-score [19],PBM binding z-score [20]
AGTCAAAGTTCATCTAGGTAACCTAAGATATGCT,6.25,6.2,6.02,4.02,2,4.99,6.33,6.35,3.52,5.54,0.989,3.71,1.38,1.29,3.22,5.34,6.67,3.84,1.21,4.88
ATCTCTAGGTAACAAGTTCAGTGTAAGAGAGGAC,0.924,0.672,0.835,0.727,1.14,1.52,1.37,2.11,0.896,1.48,3.42,2.96,0.813,1.82,1.08,1.61,2.33,1.09,1.11,1.78
GCTGCTAGGCCAACTGATGGTCAGCTAAAGCTCG,-0.828,-0.78,-0.908,-1.3,-1.01,-1.2,-0.468,-0.849,-1.22,-1.14,1.28,-0.0931,-1.27,-1.3,-0.811,-0.987,-0.793,-0.653,-1.39,0.829
CCTGCAAGGTCAATGGTCAGCTAAAGCAGCTCGC,6.55,4.95,0.264,3.63,0.38,5.21,4.22,4.88,1.21,3.68,2.93,2.76,-0.252,-1.15,2.72,3.78,0.469,4.56,0.759,5.01
CCTTACGGGTCAAGGTTATAGCGCGGGTGGTACG,5.55,3.66,0.129,2.75,0.134,5.04,4.54,4.41,1.73,3.35,2.04,3.57,-0.278,0.175,1.9,3.27,-0.0779,3.94,0.367,4.29
ACTAGCAGGTCAAGTTTGGGTCACTCAAACAAAG,5.89,4.79,1.41,3.88,1.28,4.83,4.43,4.76,1.27,3.41,4.12,4.73,0.847,0.843,3.76,4.22,0.228,5.89,0.164,4.61
AGAATGAGGCTACCAAAGATCAGGGAAACGCTTG,-0.398,0.883,-0.337,-0.482,-1.07,0.361,0.85,0.0255,-0.0527,0.1,1.61,0.854,0.153,-0.213,-0.49,-0.51,-0.439,-0.0885,-0.557,0.164
GCGACTGGGGCATCAGCAGGTTACCAAAACTTAA,-0.46,-0.0944,-0.294,0.621,-0.676,1.34,0.564,0.743,-0.555,-0.000266,3.95,3.39,-1.31,-0.989,0.651,-0.0279,-0.564,0.57,-0.274,0.893
GCGACTGGGGCATCAGTAGGTTACCATAACTTAA,-0.329,-0.299,-0.273,0.586,-0.678,1.55,1.69,1.5,0.0376,0.86,4.06,4.04,-0.43,-0.245,0.247,0.02,-0.313,0.416,-0.569,0.805
TCTTGTAGATCAACAGGAGGTTCAGAAAGATCGA,0.027,-0.0973,-0.476,-0.000896,-0.414,0.453,-0.062,1.25,2.65,2.18,1.5,0.779,0.136,0.251,-0.725,0.256,-0.264,0.00715,-0.572,0.0281
TCTGCTAGGTCGGTTGGTCAGCTAACGAGCTGCC,-1.29,-0.709,-0.834,-0.284,0.368,0.029,-1.04,0.448,0.962,0.78,0.68,0.822,-0.109,-0.00426,-1.51,-0.617,-0.886,-0.528,-1.53,0.845
CCTCGGAGGACTACAGGAGGTCAGAGCTGCCAGA,0.709,3.27,2.29,1.62,-0.728,1.8,0.238,-0.104,-0.885,-0.225,-0.516,-0.34,-1.03,-2.28,0.985,2.04,0.121,2.24,-0.496,1.93
TCTTGTAGATCTACAGGAGGTTAAGAAAGATCGA,-0.0507,1.18,0.0906,1.05,-0.353,1.13,0.0555,1.06,2.09,1.48,0.98,0.28,0.42,1.12,-0.349,0.739,-0.569,0.866,-0.41,0.172
CCTCGCAGGCCAATCTGGGTCACTCAAGGCTTGA,0.68,1.48,-0.253,0.914,-0.638,3,1.74,2.28,-0.176,1.3,3.89,4.74,-0.647,-1.36,0.567,1.21,-0.402,1.75,-0.288,1.67
CGAACTAGGTCATTGACAAGACAGTGAATAGTAA,3.79,2.42,0.115,2.04,-0.0491,4.5,7.38,6.17,3.72,5.54,8.29,8.45,3.1,1.15,0.882,1.26,0.00701,1.79,0.336,3.61
CCTACTGGGCCAAAGGTCATTGGTTCCAATGCTC,5.06,5.15,4.28,4.94,0.631,6.49,11.6,9.63,10.5,10.3,5.02,6.55,0.0482,-0.387,2.89,5.41,2.21,6.04,0.819,4.51
CGTCCAAGTTCAGCAGGTCAGTGAAAGCGACGTG,2.28,2.06,1.12,1.53,-0.267,2.49,0.395,1.17,-0.436,0.285,0.444,0.339,-0.163,-0.669,1.77,2.59,1.6,2.38,0.583,3.75
ATCTCTAGGTAAAAGTTCAGTCAATCCCGAGGAT,0.989,1.98,1.79,1.6,1.34,4.61,8.25,8.34,7.47,9.66,2.32,4.22,1.46,1.49,1.74,2.36,2.13,1.68,1.1,2.64
CCTAGTAGGTCAGGAGGTCACACACCGGATATGA,5.48,4.97,2.62,4.41,0.811,5.81,9.01,7.34,6.14,7.5,7.03,7.47,1.73,1.02,4.99,4.94,1.33,6.63,3.21,4.72
ACTAGCAGGCCAAGGGTCAGTCAAGATTAGTCCG,1.44,1.16,-0.0253,1.33,-0.691,3.79,6.42,6.45,5.89,6.62,0.997,2.79,-0.401,-0.926,1.54,1.69,-0.439,2.56,-0.0893,2.85
TATAGTTGGTCAAAGGTCACACACTCGAAATGCG,5.81,6.08,3.62,5.5,2.11,6.7,11.4,9.75,9.43,10.9,2.28,6.4,1.87,3.69,4.52,6.04,1.29,6.91,2.66,5.04
ATCGAAAGGTCGTGAGGTGAGTAGACAGAAAGGC,5.21,4.15,0.0462,2.98,0.701,4.93,3.83,4.25,1.29,3.08,0.467,2.39,0.658,0.706,1.44,3.07,0.328,4.15,0.372,3.9
ACTATTTGTTGACTTAGGGCAACCGATACGACGC,0.226,0.188,0.404,0.344,1.56,0.197,0.97,0.737,0.434,0.364,0.22,0.532,1.51,1.78,0.884,0.185,0.38,0.364,0.997,1.03
GATAGAGGGTCAGCTAGAGGCCAGAGTATGGAAA,3.79,2.41,-0.113,2.02,-0.604,3.92,2.36,2.57,0.476,1.54,1.62,2.24,-0.25,-0.22,1.64,2.44,-0.0848,3.7,0.224,3.85
ATCTCTAGGTAAAGTTCACTGAAAGATCGATAGA,2.15,3.16,3.22,2.37,1.29,3.64,5.42,5.61,4.25,5.65,2.42,3.28,2.5,1.51,2.51,3.54,2.92,2.82,1.43,3.51
CCTGCTAGGTCATGGTCAGCTCATCTACAGTATG,3.3,2.63,0.179,1.95,0.157,3.42,2.25,2.85,0.448,1.72,4.36,3.86,-0.0537,-0.157,1.09,1.52,-0.186,2.4,0.349,4.08
ATCTCTAGGTAAGAAGTTCAGTGAAAGAGAGGAC,0.325,0.566,0.243,0.366,0.539,0.924,1,2.09,0.954,1.86,1.18,1.29,0.696,1.32,1.05,0.898,1.32,0.518,0.598,1.49
CCCACTGGGCCAAGGTCATTGATCAGTCAAAGCA,3.13,2.95,1.44,2.57,-0.562,3.8,4.07,4.12,1.57,3.3,2.96,4.5,-0.866,-1.7,1.75,3.5,1.12,3.45,-0.0237,3.08
